Screens: PubChem, National Center for Advancing Translational Sciences (NCATS)
Compounds with a hit are over-represented: about 19% of the library has one in this group of screens.
DT40 TDP1 no CPT = qHTS for Inhibitors of human tyrosyl-DNA phosphodiesterase 1 (TDP1): qHTS in cells in absence of CPT; DT40 Tdp1-/- hTDP1 cells, no CPT, ATP luminescence, 48 h; Potency, µM (series often up to 46.2 µM), inactives show at the top dose activity change, negative = growth inhibition, hits mostly inhibitors; hit rate 15% among 420,000; further: potency means the concentration at half of the fitted maximal effect; nearly all actives have a fitted effect of over 55% in size
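Growth kinetics read by CellTiter-Glo luminescence after ≥48 hr at 37 °C. Cells: DT40 Tdp1-/- stably carrying human TDP1, 400 per well, compound exposure in the absence of CPT (DMSO vehicle).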
HT1080 IDH1KD tx = HT-1080 IDH1 knockdown cell toxicity (counter line). HT-1080 IDH1 knockdown viability, ATP luminescence, 48 h. Potency, µM (top dose mostly 46.1 µM), for inactives: top-dose activity, negative = toxicity, most hits filed as cytotoxic. hit rate 2% among 360,000. AID 686971;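 further: potency means the concentration at half of the fitted maximal effect; 0% = DMSO wells and -100% = cell-free medium wells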
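IDH1KD HT-1080 cells, 750/well, RPMI + 5% FBS; compound pinned after 2 h settling; 48 h, 37 °C; CellTiter-Glo luminescence; % activity normalised to DMSO and no-cell wells; curves fitted, classed by r2 and efficacy.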
DT40 TDP1 CPT = DT40-hTDP1 cell growth loss with CPT; chicken DT40 Tdp1-/-;hTDP1 cells + 20 nM CPT, ATP luminescence, 48 h; Potency, µM (titrated, usually from 46.2 µM), without a hit: at the highest dose activity change, negative = growth inhibition, most hits filed as inhibitors; hit rate 12% among 420,000; AID 686979; further: potency means the concentration at half of the fitted maximal effect; nearly all actives have a fitted effect of over 55% in size
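Cell growth measured by CellTiter-Glo luminescence after a minimum 48 h, 37 C compound exposure with 20 nM CPT in Tdp1-knockout DT40 cells stably expressing hTDP1, seeded 400/well; qHTS titration format.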
HT1080-NT tox = kills 2HG-producing HT-1080-NT fibrosarcoma cells; HT-1080-NT fibrosarcoma viability, CellTiter-Glo ATP luminescence, 48 h; Potency, µM (top dose mostly 46.1 µM), for inactives: top-dose activity, negative = less viability, actives largely listed as cytotoxic; hit rate 1.6% among 360,000; AID 686970;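 further: NT is the 2HG producing partner of a matched IDH1 knockdown line; potency means the concentration at half of the fitted maximal effect; 0% = DMSO-treated cells and -100% = media-only wells without cells; nearly all actives have a fitted effect of over 55% in size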
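Compounds were tested in concentration-response format on HT-1080-NT cells for 48 hours at 37 degrees C. Cell viability came from CellTiter-Glo luminescence; curves were classified by r2, response magnitude and activity.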
uPA surface inh = inhibitors of cell surface uPA generation | hit rate 0.31% among 330,000 | Potency, µM (top dose mostly 38.3 µM), without a hit: at the highest dose activity change, negative = inhibition, actives largely listed as inhibitors | cell surface uPA generation assay, qHTS | AID 540303; active means well fitted inhibition curve with a large enough effect; inconclusive means small, poorly fitted or top-dose-only effect; inactive means no such curve, though single readings can be large or run the other way; tested in mouse RAW 264.7 cells; further: potency means the concentration at half of the fitted maximal effect; nearly all actives have a fitted effect of over 55% in size
IL-1B inflam inh = inflammasome signaling inhibition, IL-1 beta readout; THP-1 LPS/ATP IL-1B secretion, AlphaLISA, 16 h; active compounds read low; activity change, % at 57.5 µM; hit rate 4.7% among 360,000; AID 743279; in the data active means activity change below about -50%; inconclusive means mostly about -30% to -49%
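Secreted IL-1B measured by AlphaLISA bead assay after 16 h compound exposure of THP-1 cells; compounds (final up to 57.5 uM) added 1 h before LPS (250 ng/mL) and ATP (1.25 mM) stimulation; lower signal means less secretion.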
The depositor's hits bear a star; ? = inconclusive; nt = no result given; [ ] = another dose, or the depositor's remark. Unless noted, the call rests on the fitted dose curve; in most records, active means well fitted curve in the direction sought with a large enough effect; inconclusive means small, poorly fitted or top-dose-only effect, or another doubt; inactive means no such curve, though single readings can be large; an effect the other way counts as inactive or inconclusive. Unless noted, on the % scale 0 is the no-effect control and ±100 the full control effect.

SMILES	DT40 TDP1 no CPT	HT1080 IDH1KD tx	DT40 TDP1 CPT	HT1080-NT tox	uPA surface inh	IL-1B inflam inh
CCc1ccc(O)c(N=Cc2ccccc2O)c1	-15%	?	?	?	?	7
CCOc1ccc(-c2nc(CSCC(=O)N3CCN(c4ccc(F)cc4)CC3)c(C)o2)cc1	-22%	nt	-18%	nt	nt	nt
Cc1ccc(OC(C)C(=O)OCC(=O)Nc2sccc2C(N)=O)cc1 (configuration not stated)	-9%	5%	-24%	6%	-5%	21
CCCCNC(=O)C1C(c2ccccc2)=Nc2ccccc2N1C(=O)c1ccc(C)cc1 (configuration not stated)	?	?	13µM*	?	nt	36
Nc1nc(-c2cc(O)ccc2[N+](=O)[O-])cc(-c2ccccc2)c1[N+](=O)[O-]	8.2µM*	17%	7.3µM*	?	-12%	2
CCc1nc(N=Nc2c(O)[nH]c3ccccc23)c2c3c(sc2n1)CCC3	16µM*	21%	13µM*	20%	5%	-25
Cc1ccc(S(=O)(=O)N2CCCCC2)cc1NC(=O)c1cc2ccccc2o1	?	-1%	?	3%	16%	-4
O=S1(=O)CCOCCCN1Cc1ccccc1	7%	0%	13%	0%	2%	16
CN(C(=O)COC(=O)/C=C/c1ccc(Cl)c(Cl)c1)c1c(N)n(Cc2ccccc2)c(=O)[nH]c1=O	16µM*	0%	9.2µM*	1%	-4%	-12
COc1ccc2c(c1)nc(N)n2Cc1ccccc1	?	0%	?	-9%	-7%	-98*
CC1(C(=O)O)CCCN(C(=O)c2cccnc2Oc2ccccc2)C1 (configuration not stated)	-4%	22%	0%	29%	nt	24
CC(C)Oc1cccc(C(=O)Nc2ccc(-c3nc4cc(Cl)cc(Cl)c4o3)cc2)c1	-17%	nt	-21%	nt	nt	nt
CCN(CC)C(=O)c1c(NC(=O)c2ccccc2F)sc2c1CCC(C(C)(C)C)C2 (configuration not stated)	?	nt	23µM*	nt	nt	nt
Cc1ccc(C(=O)C=CC=Cc2ccccc2)cc1	?	-7%	?	0%	nt	?
COc1ccccc1CNC(=O)CSc1nc(=O)[nH]c2c1CCCC2	-19%	nt	-14%	nt	nt	nt
Cc1oc(C)c2c(=O)cc(-c3ccc4c(c3)OCO4)cc(OC(=O)c3ccccc3Cl)c12	?	nt	23µM*	nt	nt	nt
O=c1ccc(-c2nc3ccccc3n2C(CCc2ccccc2)c2nc3ccccc3[nH]2)c[nH]1 (configuration not stated)	?	-12%	?	-19%	nt	-27
Cc1cc2oc(C(=O)N3CCN(Cc4ccccc4)CC3)c(C)c2cc1C	?	-6%	26µM*	2%	3%	-15
Cc1ccc2nc(-c3cccnc3)c(NC3CCCCC3)n2c1	?	2%	?	-5%	-4%	35
O=C(c1cccnc1)N1N=C2CCCCCC2C1(O)C(F)(F)F (configuration not stated)	-23%	4%	10%	-2%	0%	-9
CC(=O)Nc1cccc(/C(C)=N/NC(=O)c2cccc(S(=O)(=O)N3CCCC3)c2)c1	?	0%	-27%	2%	nt	2
CC1(C(=O)NCc2ccccc2Br)CCN1Cc1ccc2ccccc2c1 (configuration not stated)	?	?	21µM*	-22%	nt	-7
CC(C)(C)OC(=O)N/N=C/c1cccn1-c1ccc([N+](=O)[O-])cc1	-11%	7%	10%	-26%	0%	-11
Nc1c(C(=O)OCC2CCCO2)c2nc3ccccc3nc2n1C1CCCC1 (configuration not stated)	12µM*	-4%	?	-2%	2%	2
Cn1c(=O)c(Nc2ccc(Cl)cc2)c2c3c(cccc31)C(=O)c1ccccc1-2	18µM*	0%	?	-5%	2%	-2
SMILES	DT40 TDP1 no CPT	HT1080 IDH1KD tx	DT40 TDP1 CPT	HT1080-NT tox	uPA surface inh	IL-1B inflam inh
Cc1nc2cncnc2n(-c2ccccc2)c1=O	-26%	nt	2%	nt	nt	nt
COc1ccc(C2CC(=O)c3cnc4c(-c5ccc(F)cc5)c(C)nn4c3C2)cc1OC (configuration not stated)	-5%	nt	4%	nt	nt	nt
CCC(CC)C(=O)NCCc1cc2c(C)ccc(C)c2[nH]c1=O	3%	-1%	9%	7%	5%	-9
CCSc1ccc(-c2cc(NC=O)c3ncc(-c4cccc(C(=O)NCCN(C)C)c4)n3c2)cc1	3.3µM*	?	4.6µM*	18µM*	nt	-108*
COc1cc2c(cc1OC)C(COc1ccc(F)cc1)N(C(=O)c1cccc(F)c1)CC2 (configuration not stated)	?	nt	16µM*	nt	nt	nt
COC(=O)c1ccc(NC(=O)CSc2ncc3c(n2)-c2cc(Cl)ccc2N(Cc2ccccc2)S3(=O)=O)cc1	21µM*	nt	?	nt	nt	nt
CCn1c(SCC(=O)N2CCN(c3ccc(F)cc3)CC2)nc2ccccc2c1=O	?	0%	21µM*	-6%	-1%	-2
Cc1ccccc1C(=O)N1CC(=O)Nc2ccc(F)cc2C1c1ccccc1 (configuration not stated)	1%	4%	20%	11%	-6%	31
O=C(Nc1ccncc1)Nc1ccc(Cl)cc1Cl	?	-21%	18µM*	-3%	-3%	nt
COc1ccc2[nH]c(O)c(N=O)c2c1	-25%	14%	-13%	10%	-3%	-26
Cn1cccc1C(=O)N1CCC2(CCN(C(=O)Nc3cccc(F)c3)CC2)CC1	?	nt	23µM*	nt	nt	nt
CCn1c(C(=O)OC)cc2c1ccn2-c1ccc(F)cc1	13µM*	?	18µM*	5%	-4%	-21
COCCN(C(=O)COC(=O)/C=C/c1nc2ccccc2s1)c1c(N)n(Cc2ccccc2)c(=O)[nH]c1=O	?	?	?	-29%	-10%	-96*
COC(=O)c1sccc1S(=O)(=O)NCc1ccc(S(N)(=O)=O)cc1	-20%	-6%	2%	-7%	4%	-14
